Potency and affinity values are given separately. Calls of active or inactive are those of the source.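 The calls were made as follows: active = fitted EC50, the concentration giving half the signal drop, under 100 µM; inactive = the rest.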
Biological target: ATP-binding cassette sub-family B member 6 (Homo sapiens) (UniProt Q9NP58)
Experiment: ABCB6 transporter inhibitors, dose response, K562-ABCB6 cells, flow cytometry, cherry pick 1 (AID 623955)
Conditions: K562-ABCB6 porphyrin fluorescence, 1 h; series mostly up to 100 µM; response, lower = inhibition: at the top concentration

ATP-binding cassette sub-family B member 6 (Homo sapiens), sequence (Q9NP58 whole entry, looked up): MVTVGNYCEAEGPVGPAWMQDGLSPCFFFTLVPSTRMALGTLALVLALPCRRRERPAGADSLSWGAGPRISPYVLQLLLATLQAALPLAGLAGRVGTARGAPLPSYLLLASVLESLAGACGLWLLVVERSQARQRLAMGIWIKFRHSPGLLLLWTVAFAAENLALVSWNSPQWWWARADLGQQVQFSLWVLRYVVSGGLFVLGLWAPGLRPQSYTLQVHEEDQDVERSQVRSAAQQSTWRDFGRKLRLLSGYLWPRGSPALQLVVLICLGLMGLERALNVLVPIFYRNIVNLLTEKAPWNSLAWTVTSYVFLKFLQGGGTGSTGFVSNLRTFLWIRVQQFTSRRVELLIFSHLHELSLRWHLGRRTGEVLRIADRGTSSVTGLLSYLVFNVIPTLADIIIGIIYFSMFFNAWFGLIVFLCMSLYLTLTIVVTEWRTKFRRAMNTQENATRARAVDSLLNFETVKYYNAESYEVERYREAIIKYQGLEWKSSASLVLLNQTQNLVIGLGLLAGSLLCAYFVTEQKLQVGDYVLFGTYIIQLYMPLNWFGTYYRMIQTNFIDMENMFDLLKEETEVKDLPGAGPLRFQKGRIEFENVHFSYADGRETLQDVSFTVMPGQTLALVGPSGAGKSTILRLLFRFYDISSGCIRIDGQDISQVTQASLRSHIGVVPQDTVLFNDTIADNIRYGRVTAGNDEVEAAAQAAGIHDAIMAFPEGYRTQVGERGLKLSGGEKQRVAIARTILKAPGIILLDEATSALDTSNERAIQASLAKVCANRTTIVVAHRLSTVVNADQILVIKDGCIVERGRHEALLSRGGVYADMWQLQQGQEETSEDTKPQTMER

response, lower = inhibition, inactive:
CC1CCN(c2ccc3nnc(CCC(=O)NCCCOC(C)C)n3n2)CC1 99.7%, O=C(CCc1nnc2ccc(N3CCC4(CC3)OCCO4)nn12)N1CCCCC1 104%, CC(C)CCNC(=O)CCc1nnc2ccc(N3CCC(C)CC3)nn12 99.4%, CCOC(=O)C(C)NC(=O)CCc1nnc2ccc(N3CCC(C)CC3)nn12 (centres undefined) 95.3%, CCOC(=O)C(C)NC(=O)CCc1nnc2ccc(N3CCCCC3)nn12 (centres undefined) 101%, COCCNC(=O)CCc1nnc2ccc(N3CCC(C)CC3)nn12 93%, CCN1CCN(C(=O)CCc2nnc3ccc(N4CCC5(CC4)OCCO5)nn23)CC1 103%, CCOC(=O)C1CCN(C(=O)CCc2nnc3ccc(N4CCN(C)CC4)nn23)CC1 92.3%, COC(=O)C(NC(=O)CCc1nnc2ccc(N3CCCCC3)nn12)C(C)C (centres undefined) 104%, CC1CCN(c2ccc3nnc(CCC(=O)N4CCCCC4)n3n2)CC1 97.7%, CCOC(=O)N1CCN(CC(=O)Nc2ccc(C)cc2)CC1 98.2%, CCCNC(=O)CCc1nnc2ccc(N3CCC(C)CC3)nn12 91.6%, CN1CCN(C(=O)CCc2nnc3ccc(N4CCC5(CC4)OCCO5)nn23)CC1 101%, O=C(CN1CCCCC1)Nc1cccc(Br)c1 100%, CCC(C)NC(=O)CCc1nnc2ccc(N3CCC(C)CC3)nn12 (centres undefined) 103%, CC1CCN(C(=O)CCc2nnc3ccc(N4CCC5(CC4)OCCO5)nn23)CC1 97.7%, COC(=O)C(NC(=O)CCc1nnc2ccc(N3CCC(C)CC3)nn12)C(C)C (centres undefined) 89.9%, COCCCNC(=O)CCc1nnc2ccc(N3CCC(C)CC3)nn12 98.7%, CCc1ccc(CNC(=O)C2Cc3cc(S(=O)(=O)N4CCCC4)ccc3N2C(C)=O)cc1 (centres undefined) 92.3%, CCOC(=O)CNC(=O)CCc1nnc2ccc(N3CCC(C)CC3)nn12 96.3%, CC1CCN(c2ccc3nnc(CCC(=O)NC(C)C)n3n2)CC1 104%, CCOCCCNC(=O)CCc1nnc2ccc(N3CCCCC3)nn12 87.2%, CCN(CC)CCNC(=O)CCc1nnc2ccc(N3CCC(C)CC3)nn12 96%, CC1CC(C)CN(C(=O)CCc2nnc3ccc(N4CCCCC4)nn23)C1 (centres undefined) 92.3%

Reference: PubChem BioAssay AID623955 (NMMLSC, 2012)
